Several values for one entry are separate records, joined by “and”; a condition that tells them apart may be missing. Identical values can stand only once.
Tested on: T1, MLK1
T1 construct: gene MAP3K9
Conditions: concentration: 1 μM, replicates: in singlicate; n = 1
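Note: KINOMEscan kinase panel screen.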

Row | SMILES | %Inh [%]
1 | COc1ccc(Nc2nccc(N3CCC(NC(=O)Nc4cccc(C(C)=O)c4)C3)n2)cc1 (centres unmarked) [GSK1379731] | 0
2 | Fc1ccc(-c2nn3c(OCC(F)(F)F)cccc3c2-c2ccncc2)cc1 [GW514784] | 0
3 | Cc1cn2c(=O)cc(N3CCOCC3)nc2n1Cc1cccc(Cl)c1Cl [GSK2334006] | 0
4 | Fc1ccc(-c2ncn(CCCN3CCOCC3)c2-c2cccnc2)cc1 [SB-211743] | 0
5 | C[C@@H](Oc1cc(-n2cnc3ccc(NC(=O)NC(C)(C)C)cc32)sc1C(N)=O)c1ccccc1Cl [GSK346294] | 0
6 | Cc1ccc(C(=O)NCC(N)=O)cc1-n1c(C)cc(OCc2ccc(F)cc2F)c(Br)c1=O | 25
7 | c1ccc(-c2n[nH]cc2-c2ccnc3ccccc23)nc1 [GW271431] | 0
8 | O=C1Cc2cc(Nc3nc(NCc4cccc(S(=O)(=O)C(F)(F)F)c4)ncc3C(F)(F)F)ccc2N1 | 0
9 | NCC(NC(=O)c1cc(-c2cn[nH]c2)c(-c2ccnc3[nH]ccc23)s1)c1ccccc1.O=C(O)C(F)(F)F.O=C(O)C(F)(F)F (centres unmarked) [GSK1325775] | 0
10 | COc1ccc(Nc2nccc(N3CCC(NC(=O)Nc4cc(C)ccc4C)C3)n2)cc1 (centres unmarked) [GSK1379741] | 0
11 | CC(C)Oc1ccc2c(-c3ccnc(Nc4ccc(N5CCN(C)CC5)cc4)n3)cnn2n1 [GW696155] | 0
12 | O=C(c1ccc(-c2cc(-c3c[nH]nc3-c3ccccn3)ccn2)cc1)N1CCOCC1 [GW812171] | 0
13 | CN(C(=O)c1ccc(-c2cc(-c3c[nH]nc3-c3ccccn3)ccn2)cc1)C1CCOCC1 [GW810083] | 0
14 | O=C(Nc1cccc(-c2nn3ncccc3c2-c2ccnc(Nc3cccc(C(F)(F)F)c3)n2)c1)c1c(F)cccc1F [GSK299495] | 0
15 | Cl.Oc1cccc(Nc2ccnc3cc(-c4ccncc4)ccc23)c1 [GW494601] | 0
16 | O=c1cc(N2CCOCC2)nc2n(Cc3cccc(F)c3)ccn12 [GSK2297430] | 2
17 | COc1ccc(CNC(=O)NC2CCN(c3ccnc(Nc4ccc(OC)cc4)n3)C2)cc1 (centres unmarked) [GSK1379727] | 0

Row | SMILES | %Inh [%]
18 | CCc1nc(-c2cccc(C)c2)c(-c2ccnc(NCc3ccccc3)c2)s1 | 0
19 | CCc1ccnc(/C=C/c2n[nH]c3cc(Sc4ccccc4C(=O)NC)ccc23)c1 | 9
20 | Cc1nnc(-c2ccc(C)c(-c3ccc(C(=O)Nc4ccc(NS(C)(=O)=O)cc4)cc3)c2)o1 [GW702865] | 5
21 | Cc1nnc(-c2ccc3ncc(-c4ccc(S(C)=O)cc4)n3c2)o1 (centres unmarked) | 0
22 | CC(=O)Nc1ccc(COc2ccc(Nc3ccnc4cc(-c5ccccn5)ccc34)cc2)cc1.Cl [GW440148] | 0
23 | CCn1cnc2c(N)ncnc21 [GW345098] | 6
24 | Cc1nnc(-c2ccc3occ(-c4ccc(C(C)O)cc4)c3c2)o1 (centres unmarked) | 6
25 | O=c1cc(N2CCOCC2)nc2n(Cc3cccc(Cl)c3Cl)c(C3CC3)nn12 [GSK2358994] | 0
26 | O=C(NCCCN1CCOCC1)c1cccc(Nc2nccc(Nc3ccc(Oc4ccccc4)cc3)n2)c1 [GW663929] | 0
27 | [2H]C([2H])(c1cccc(C(F)(F)F)c1C)n1ccn2c(=O)nc(N3CCOCC3)cc12 [GSK2336394] | 0
28 | NS(=O)(=O)CCc1cccc(Nc2nccc(-c3c(-c4cccc(NC(=O)c5c(F)cccc5F)c4)nn4ccccc34)n2)c1 [GSK336735] | 0
29 | Cl.Cl.Cl.Fc1ccc(-c2ncn(C3CCNCC3)c2-c2ccnc(Nc3ccccc3)n2)cc1 [SB-238039] | 0
30 | CN1c2ccc(NCc3ccc(F)cc3)cc2-c2c(cnn2C)S1(=O)=O | 15
31 | COCCNC(=O)c1ccc(-c2cc(C(=O)NC3CC3)cc(F)c2C)cc1 [GW868318] | 0
32 | N#Cc1ccc(-c2cc(-c3c[nH]nc3-c3ccccn3)ccn2)cc1 [GW693028] | 0
33 | O=C(NOCC1CC1)c1ccc(F)c(F)c1Nc1ccc(I)cc1Cl | 0

Tested on: MLK2
Conditions: concentration: 1 μM, replicates: in singlicate; 1 µM; n = 1

Row | SMILES | %Inh
34 | CC(C)(CN)c1nc(-c2ccc(Cl)c(O)c2)c(-c2ccncc2)[nH]1.O=C(O)C(F)(F)F [SB-477794] | 0% and 10%
35 | NCCNS(=O)(=O)c1ccc(-c2ccnc3[nH]ccc23)cc1 [GSK977617] | 21% and 18%
36 | Cl.Cl.Cl.Fc1ccc(-c2ncn(C3CCNCC3)c2-c2ccnc(Nc3ccccc3)n2)cc1 [SB-238039] | 40% and 6%

Same assay, conditions: concentration: 1 μM, replicates: in singlicate; n = 1

Row | SMILES | %Inh [%]
37 | COc1ccc(Nc2nccc(N3CCC(NC(=O)Nc4cccc(C(C)=O)c4)C3)n2)cc1 (centres unmarked) [GSK1379731] | 0
38 | Fc1ccc(-c2nn3c(OCC(F)(F)F)cccc3c2-c2ccncc2)cc1 [GW514784] | 0
39 | Cc1cn2c(=O)cc(N3CCOCC3)nc2n1Cc1cccc(Cl)c1Cl [GSK2334006] | 2
40 | Fc1ccc(-c2ncn(CCCN3CCOCC3)c2-c2cccnc2)cc1 [SB-211743] | 39
41 | C[C@@H](Oc1cc(-n2cnc3ccc(NC(=O)NC(C)(C)C)cc32)sc1C(N)=O)c1ccccc1Cl [GSK346294] | 27
42 | Cc1ccc(C(=O)NCC(N)=O)cc1-n1c(C)cc(OCc2ccc(F)cc2F)c(Br)c1=O | 19
43 | c1ccc(-c2n[nH]cc2-c2ccnc3ccccc23)nc1 [GW271431] | 0
44 | O=C1Cc2cc(Nc3nc(NCc4cccc(S(=O)(=O)C(F)(F)F)c4)ncc3C(F)(F)F)ccc2N1 | 32
45 | NCC(NC(=O)c1cc(-c2cn[nH]c2)c(-c2ccnc3[nH]ccc23)s1)c1ccccc1.O=C(O)C(F)(F)F.O=C(O)C(F)(F)F (centres unmarked) [GSK1325775] | 0
46 | COc1ccc(Nc2nccc(N3CCC(NC(=O)Nc4cc(C)ccc4C)C3)n2)cc1 (centres unmarked) [GSK1379741] | 0
47 | CC(C)Oc1ccc2c(-c3ccnc(Nc4ccc(N5CCN(C)CC5)cc4)n3)cnn2n1 [GW696155] | 0
48 | O=C(c1ccc(-c2cc(-c3c[nH]nc3-c3ccccn3)ccn2)cc1)N1CCOCC1 [GW812171] | 34
49 | CN(C(=O)c1ccc(-c2cc(-c3c[nH]nc3-c3ccccn3)ccn2)cc1)C1CCOCC1 [GW810083] | 0
50 | O=C(Nc1cccc(-c2nn3ncccc3c2-c2ccnc(Nc3cccc(C(F)(F)F)c3)n2)c1)c1c(F)cccc1F [GSK299495] | 0
51 | Cl.Oc1cccc(Nc2ccnc3cc(-c4ccncc4)ccc23)c1 [GW494601] | 0
52 | O=c1cc(N2CCOCC2)nc2n(Cc3cccc(F)c3)ccn12 [GSK2297430] | 0

Row | SMILES | %Inh [%]
53 | COc1ccc(CNC(=O)NC2CCN(c3ccnc(Nc4ccc(OC)cc4)n3)C2)cc1 (centres unmarked) [GSK1379727] | 0
54 | CCc1nc(-c2cccc(C)c2)c(-c2ccnc(NCc3ccccc3)c2)s1 | 0
55 | CCc1ccnc(/C=C/c2n[nH]c3cc(Sc4ccccc4C(=O)NC)ccc23)c1 | 4
56 | Cc1nnc(-c2ccc(C)c(-c3ccc(C(=O)Nc4ccc(NS(C)(=O)=O)cc4)cc3)c2)o1 [GW702865] | 0
57 | Cc1nnc(-c2ccc3ncc(-c4ccc(S(C)=O)cc4)n3c2)o1 (centres unmarked) | 0
58 | CC(=O)Nc1ccc(COc2ccc(Nc3ccnc4cc(-c5ccccn5)ccc34)cc2)cc1.Cl [GW440148] | 0
59 | CCn1cnc2c(N)ncnc21 [GW345098] | 12
60 | Cc1nnc(-c2ccc3occ(-c4ccc(C(C)O)cc4)c3c2)o1 (centres unmarked) | 14
61 | O=c1cc(N2CCOCC2)nc2n(Cc3cccc(Cl)c3Cl)c(C3CC3)nn12 [GSK2358994] | 0
62 | O=C(NCCCN1CCOCC1)c1cccc(Nc2nccc(Nc3ccc(Oc4ccccc4)cc3)n2)c1 [GW663929] | 0
63 | [2H]C([2H])(c1cccc(C(F)(F)F)c1C)n1ccn2c(=O)nc(N3CCOCC3)cc12 [GSK2336394] | 0
64 | NS(=O)(=O)CCc1cccc(Nc2nccc(-c3c(-c4cccc(NC(=O)c5c(F)cccc5F)c4)nn4ccccc34)n2)c1 [GSK336735] | 3
65 | CN1c2ccc(NCc3ccc(F)cc3)cc2-c2c(cnn2C)S1(=O)=O | 22
66 | COCCNC(=O)c1ccc(-c2cc(C(=O)NC3CC3)cc(F)c2C)cc1 [GW868318] | 41
67 | N#Cc1ccc(-c2cc(-c3c[nH]nc3-c3ccccn3)ccn2)cc1 [GW693028] | 6
68 | O=C(NOCC1CC1)c1ccc(F)c(F)c1Nc1ccc(I)cc1Cl | 0
